# From PMC4336329 (PLoS ONE, 2015)
# Among all 310,000 compounds or so, about 14,000 (4.5%) showed an effect of 50% or more. The effect is printed as a negative number. This is one part of a sample in which strong results are shown more often than they occur.
# Biological target: human ether-à-go-go-related gene (hERG) potassium channel (human, UniProt Q12809)
# Assay: primary screen, population patch clamp on CHO cells stably expressing hERG; higher = less effect of the substance
# 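Note: peak tail current of the secondary pulse compared with the same well before compound.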
# Chain of human ether-à-go-go-related gene (hERG) potassium channel (Q12809 whole entry, looked up): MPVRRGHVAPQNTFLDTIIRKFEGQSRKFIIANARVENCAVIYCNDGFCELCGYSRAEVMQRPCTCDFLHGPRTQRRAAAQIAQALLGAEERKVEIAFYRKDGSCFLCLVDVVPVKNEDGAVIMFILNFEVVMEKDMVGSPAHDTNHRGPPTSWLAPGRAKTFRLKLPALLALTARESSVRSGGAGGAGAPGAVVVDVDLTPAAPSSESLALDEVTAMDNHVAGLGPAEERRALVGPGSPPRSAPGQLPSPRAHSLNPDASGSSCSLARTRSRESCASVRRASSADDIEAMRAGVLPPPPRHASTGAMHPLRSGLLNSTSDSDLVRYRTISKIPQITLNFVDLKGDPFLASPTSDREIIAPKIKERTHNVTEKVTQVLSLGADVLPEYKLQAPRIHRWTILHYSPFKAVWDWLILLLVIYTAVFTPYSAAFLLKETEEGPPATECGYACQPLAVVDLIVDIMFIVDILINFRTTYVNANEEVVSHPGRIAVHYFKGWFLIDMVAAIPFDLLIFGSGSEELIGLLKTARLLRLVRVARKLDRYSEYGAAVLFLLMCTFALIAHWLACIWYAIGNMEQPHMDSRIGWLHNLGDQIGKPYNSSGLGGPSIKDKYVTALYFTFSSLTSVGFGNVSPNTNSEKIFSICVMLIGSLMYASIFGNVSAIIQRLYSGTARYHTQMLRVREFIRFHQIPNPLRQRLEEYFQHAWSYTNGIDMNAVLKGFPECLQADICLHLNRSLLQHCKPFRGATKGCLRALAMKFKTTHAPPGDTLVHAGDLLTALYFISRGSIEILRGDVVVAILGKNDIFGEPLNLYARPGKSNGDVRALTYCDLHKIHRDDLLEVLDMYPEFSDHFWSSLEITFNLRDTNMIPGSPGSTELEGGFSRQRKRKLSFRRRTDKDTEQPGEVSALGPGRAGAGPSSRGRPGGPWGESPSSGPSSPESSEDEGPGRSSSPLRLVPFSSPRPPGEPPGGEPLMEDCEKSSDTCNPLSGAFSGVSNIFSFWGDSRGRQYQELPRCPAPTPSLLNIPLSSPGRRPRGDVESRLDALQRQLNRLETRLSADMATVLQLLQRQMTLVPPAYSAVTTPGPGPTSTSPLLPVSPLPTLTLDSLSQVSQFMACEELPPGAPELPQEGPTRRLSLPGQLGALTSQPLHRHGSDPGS
row,SMILES,"hERG current change (%, negative = inhibition) at 10uM"
1,COc1ccc(C2=NC(C)(C)Cc3cc(OC)c(OC)cc32)cc1,-44%
2,CCc1ccc2c(CN(CC)Cc3nc4ccccc4c(=O)[nH]3)cc(=O)oc2c1,-71.6%
3,c1ccc(-c2c(-c3ccccc3)n(Cc3ccco3)c3ncnc(NCCCn4ccnc4)c23)cc1,-71.6%
4,CC(=O)Nc1sc2c(c1CN1CCN(C)CC1)CCCC2,-1.92%
5,CS(=O)(=O)Oc1ccc2c(c1)O/C(=C\C=C\c1ccccc1)C2=O,8.05%
6,CC(C)CCNC(=O)c1ccc2c(c1)ncn2C1CCCCC1,-42.8%
7,COc1ccccc1OCC(=O)Nc1cccc(-c2nc3ccccc3o2)c1,0.23%
8,Cc1nc(N2CCN(C(=O)c3ccco3)CC2)c2oc3ccccc3c2n1.Cl,-54.8%
9,CC(C)c1ccc(OCCCCCN2CCOCC2)cc1.O=C(O)C(=O)O,-24.9%
10,Cc1ccc(NC(=O)c2sc(N)nc2-c2ccc([N+](=O)[O-])cc2)cc1C,8.18%
11,CC(C)OCC1CC(CC(=O)Nc2ccc([N+](=O)[O-])cc2)C(=O)O1 (stereo not drawn),-34.1%
12,Nc1nc(CN2CCN(c3ccccn3)CC2)nc(Nc2ccc(Cl)cc2)n1,-74.8%
13,Cc1ccc(C)c(NC(=S)N(Cc2cccc(Br)c2)CC2CCC(C(=O)O)CC2)c1 (stereo not drawn),2.11%
14,CCc1c(C)nc2ncnn2c1N1CCCC(C(=O)Nc2ccc(NC(C)=O)cc2)C1 (stereo not drawn),14.2%
15,Cl.N=c1sccn1CC(=O)Nc1ccc(S(N)(=O)=O)cc1,18.2%
16,CC(=O)c1ccc(N2CCN(C(=O)c3ccc(NC4=NC5CS(=O)(=O)CC5S4)cc3)CC2)cc1 (stereo not drawn),-1.77%
17,CCC(=O)N1CCN(c2ccccc2NC(=O)c2cccs2)CC1,-50.4%
18,CC(C)=C1SC(N2CCN(c3cccc(C(F)(F)F)c3)CC2)=NC1=O,-2.7%
19,COc1cc(CN2CCCC(N3CCN(c4ccc(F)cc4)CC3)C2)ccc1F (stereo not drawn),-64.4%
20,O=C(CCl)NN1C(=O)NC(c2ccccc2)(c2ccccc2)C1=O,11.2%
21,CCC(=O)c1ccc(OCC(O)CN2CCc3ccccc3C2)cc1.Cl (stereo not drawn),-63.7%

row,SMILES,"hERG current change (%, negative = inhibition) at 10uM"
1,CC(C)c1ccc(CNc2ccc3c(c2)ncn3C)cc1,9.16%
2,Cc1cc(C)nc(SCCCNCc2ccc(Br)cc2)n1.Cl,-36.1%
3,CC(C)c1ccc(NC(=O)c2cc3c(=O)n(C)c4ccccc4c3n2C)cc1,6.96%
4,Cc1ccc(C(=O)N2CCN(C(=O)N3CCOCC3)CC2)cc1,-5.64%
5,COC(=O)c1ccc(C(=O)OC)c(NC(=S)N2CCN(c3ccc(F)cc3)CC2)c1,-24%
6,C=CCC1C=CCC(CC=C)N1C(=O)c1ccccc1[N+](=O)[O-] (stereo not drawn),-3.17%
7,COc1ccc(CCNC(=O)c2cc3c(=O)n4cccc(C)c4nc3n(CC3CCCO3)c2=N)cc1 (stereo not drawn),-75.2%
8,O=C(CCc1ccc(S(=O)(=O)N2CCCCC2)cc1)c1nnc(-c2ccccc2)o1,-12.7%
9,Cc1cc(-c2nn(-c3ccccc3F)cc2CN2CCCC(O)C2)c(C)s1 (stereo not drawn),-9.16%
10,O=C(NCCS(=O)(=O)N1CCN(c2ccccc2F)CC1)c1ccc(Br)o1,-6.39%
11,CCCCNCc1nc2ccccc2c(=O)[nH]1.Cl,5.81%
12,CCN(CC)CCSc1nnc2c3ccccc3n(Cc3ccccc3)c2n1,-75.4%
13,O=C(NCCCN1CCCC1)c1cc2c(Cl)nc3ccccc3c2s1,-13.9%
14,CC(C)Oc1ccc(C(CC(=O)O)NC(=O)c2cccs2)cc1 (stereo not drawn),-2.74%
15,CCCCCn1c(CN2CCCCC2CC)nc2c1c(=O)n(C)c(=O)n2C (stereo not drawn),-44.7%
16,CCC(Cc1ccccc1)NC(=O)CN(C)S(=O)(=O)c1ccc2c(c1)c(=O)n(C)c(=O)n2C (stereo not drawn),-23.5%
17,Cc1nn(C)c(Oc2ccccc2)c1CCNC(=O)CCl,35.6%
18,COc1ccccc1-c1cc(-c2ccc(O)cc2)nc(N)c1C#N,13.9%
19,c1c(C2CCCCC2)n[nH]c1CN1CCCCC1,-53.9%
20,COc1ccc(C(=O)Oc2cc(N)n(S(=O)(=O)c3ccccc3)n2)cc1,-7.73%
21,COc1cc(-c2nc3ccc4ccccc4c3c3c2CCC3)ccc1O,13.8%

row,SMILES,"hERG current change (%, negative = inhibition) at 10uM"
1,Cl.c1ccc(CCCN2CCN(CCOC(c3ccccc3)c3ccccc3)CC2)cc1,-71.8%
2,O=C(OCn1nnc2ccccc2c1=O)c1ccc2c(=O)n3c(nc2c1)CCC3,-7.06%
3,Cc1cccc(NC(=O)N2CCN(Cc3ccccc3)CC2)c1,8.14%
4,COc1ccc(/C=N/NC(=O)c2ccccc2F)cc1CN1CCN(c2ccc(F)cc2)CC1,-76.2%
5,C=CCn1c(COc2ccc(Cl)cc2)nnc1SCC(=O)Nc1ccc(S(N)(=O)=O)cc1,-9.02%
6,Cc1ccc2nc(N3CCN(c4ccccc4F)CC3)c(C=O)c(=O)n2c1,-70.1%
7,CCN(C(=O)COC(=O)c1ccccc1Nc1cccc(C)c1C)C1CCS(=O)(=O)C1 (stereo not drawn),2.59%
8,O=C(Cn1nnc(-c2ccccc2-n2cnnn2)n1)NCc1ccccc1,-5.93%
9,COc1ccc2oc(=O)c(-c3csc(Nc4cccc(O)c4)n3)cc2c1,25.8%
10,COc1ccc2nc(N3C(=O)CC(Cc4cc(C)cc(C)c4)C3=O)sc2c1 (stereo not drawn),9.23%
11,CCOc1ccccc1CNC(=O)c1ccc(Sc2ccc(Cl)cc2)c(NC(C)=O)c1,-19.4%
12,Cc1ccc(OCC(=O)N(Cc2ccco2)C2CCS(=O)(=O)C2)cc1 (stereo not drawn),-13%
13,CN(C)CCCN1c2ccccc2Sc2ccc(Cl)cc21.Cl,-42.2%
14,COc1cc2nc(SCC(=O)NCc3ccco3)n(Cc3ccc(Cl)cc3)c(=O)c2cc1OC,-3.17%
15,O=C(C1CCCN1S(=O)(=O)c1cccc2nsnc12)N1CCCCC1 (stereo not drawn),11%
16,O=C(CSCC(=O)N1CCCc2ccccc21)Nc1nc(-c2ccccc2)cs1,12.4%
17,CCN1CCN(C(=O)c2ccc(Cl)c(S(=O)(=O)N3CCCCC3)c2)CC1,-69.8%
18,O=C(COC(=O)c1ccc(F)cc1F)Nc1ncccn1,-3.24%
19,CC(=O)c1cc(CN2CCN(Cc3ccccc3)C(CCO)C2)cs1 (stereo not drawn),2.03%
20,COc1cccc(N2CCN(C(=O)c3cc(C)oc3C)CC2)c1,6.8%
21,CCCCn1nc(C(=O)N(CC)CC(=O)Nc2c(F)cccc2F)c2ccccc2c1=O,-7.72%

row,SMILES,"hERG current change (%, negative = inhibition) at 10uM"
1,Cc1cc(C)c2c(CN3CCCCC3)cc(=O)oc2c1,10.7%
2,C/C(=N\Nc1ncnc2sc(C)c(C)c12)c1ccccn1,-35.5%
3,CN(C)c1ccc(P(=O)(Nc2ccc([N+](=O)[O-])cc2)N2CCOCC2)c(NC(=O)c2cccs2)c1 (stereo not drawn),16.9%
4,CCOC(=O)C1=C(N)OC2=C(C(=O)CCC2)C1c1ccc(C)s1 (stereo not drawn),-54.3%
5,O=C(Nc1ccccc1-c1ccccc1)c1ccccc1,13.2%
6,COc1ccc(/C=N/n2cncn2)cc1Cn1cc([N+](=O)[O-])cn1,-32.1%
7,O=C1CCCN1c1ccc(S(=O)(=O)N2CCN(c3ccccc3)CC2)cc1,16.3%
8,CC1=C(C(=O)OCC(C)C)C2(O)C(=O)c3ccccc3C2(O)N1 (stereo not drawn),3.4%
9,Br.CCOC(=O)CN1C2=NCCCN2c2ccccc21,2.95%
10,Cc1cc(C)cc(NC(=O)COC(=O)Cn2cnc3c2c(=O)n(C)c(=O)n3C)c1,-41.1%
11,CCOC(=O)C1CCCN(c2c(C(=O)c3ccccc3)cnc3ccc(OC)cc23)C1 (stereo not drawn),-37.5%
12,Cn1c(=O)c2c(nc3n2CCCN3CCc2ccccc2)n(C)c1=O,-1.45%
13,CCOc1ccc(/C=C/C(=O)N(CC)CC(=O)NCc2cccs2)cc1OC,-28.3%
14,COCCn1c(CN2CCN(c3ccccc3)CC2)nc2c1c(=O)n(C)c(=O)n2C,-13.8%
15,Cc1cccc(C)c1NC(=S)N1CCOCC1,9.99%
16,O=C(CCCCCn1c(=S)[nH]c2ccc(N3CCOCC3)cc2c1=O)NCc1ccccc1,12%
17,Fc1ccc(-c2nnn(Cc3nc4ccccc4s3)n2)cc1,-11.2%
18,COc1ccc(CC(=O)Nc2cc(C)ccc2O)cc1OC,4.22%
19,O=C(C[n+]1ccc(C(=O)NCc2ccccc2)cc1)c1ccc(OC(F)F)cc1.[Br-],-92.8%
20,Cl.NC(=NC1CCCCC1)c1ccc(Cl)cc1,-39.2%
21,CC1CCCCN1C(=O)C1CCN(c2nc(-c3ccccc3)nc3c2CCC3)CC1 (stereo not drawn),-42.4%
